From PubChem BioAssay AID743294 (Broad Institute, 2014) come the findings set out here.

Molecules are shown by their SMILES. Results with a measured potency or affinity are listed apart. Active and inactive are the calls of the source.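 Rule for the calls: active = compounds lowering fluorescence whose fitted half-maximal dose is at most twice the top valid dose; inconclusive = flat fit between -70% and -30%, or poor curve fit; inactive = the rest.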

Caspase-8 (Homo sapiens), sequence (Q14790 whole entry, looked up): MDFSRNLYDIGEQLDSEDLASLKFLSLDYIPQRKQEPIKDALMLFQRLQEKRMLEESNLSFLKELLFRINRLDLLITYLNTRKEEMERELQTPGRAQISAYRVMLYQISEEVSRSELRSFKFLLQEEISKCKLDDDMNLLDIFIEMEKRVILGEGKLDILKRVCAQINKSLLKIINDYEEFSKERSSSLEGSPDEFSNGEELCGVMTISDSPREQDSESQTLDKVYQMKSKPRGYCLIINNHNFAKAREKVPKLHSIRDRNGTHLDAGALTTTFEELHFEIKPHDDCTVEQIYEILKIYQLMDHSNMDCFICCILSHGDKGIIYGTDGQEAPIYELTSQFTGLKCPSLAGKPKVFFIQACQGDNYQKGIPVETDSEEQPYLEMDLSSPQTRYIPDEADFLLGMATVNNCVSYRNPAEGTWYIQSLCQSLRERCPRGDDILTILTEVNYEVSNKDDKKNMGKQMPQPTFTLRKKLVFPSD

The experiment concerns the target Caspase-8 (Homo sapiens) (UniProt Q14790). The experiment can be described thus: caspase-8 inhibition counter-screen, dose response, selectivity assay for caspase-6 inhibitor project, biochemical, Z-IETD-R110 fluorescence, cherry-picked samples (AID 743294). The settings on record: purified caspase-8, Z-IETD-R110 cleavage fluorescence; series mostly up to 35 µM.
For the compound `CCN(CC)CCCC(C)n1c2nc(=O)[nH]c(=O)c-2nc2cc(Cl)ccc21` (centres undefined), the result was inactive.
The result for `O=C(O)CCc1ccc(-c2ccc(Br)cc2)n1CC(=O)O` reads “inactive”; that for `COc1ccc(NS(=O)(=O)c2ccc3c(c2)[C@H]2C=CC[C@H]2[C@@H](c2ccc(C(=O)O)cc2)N3)cc1`, “inactive”; that for `Nc1c(O)cccc1C(=O)O`, “inactive”.
Take `COc1cc(NC(C)CCCNC(C)C)c2ncccc2c1OC` (centres undefined): the compound was called inactive.
For `CCOC(=O)c1sc2nc(OCCN3CCOCC3)cc(C)c2c1N`, the call was inactive.
Take `O=C(CCO)c1ccc(O)cc1`: the result was inactive.
Regarding `COCCn1c2nc(=O)n(-c3ccccc3)c(=O)c-2nc2ccccc21`, the call was inactive.
The entry for `O=C(Nc1ccc2nc3n(c(=O)c2c1)CCCCC3)c1c(F)ccc([N+](=O)[O-])c1F` is “inactive”; for `Cc1ccc(S(=O)(=O)Nc2csc(C)c2C(=O)O)cc1` it is “inactive”.
With `O=c1cc2c(=O)oc3cc(O)c(O)oc3c2c(O)c1O`, the outcome was inactive.
The entry for `O=C(C[C@@H]1C[C@H]2c3cc(NC(=O)NC4CCCCC4)ccc3O[C@H]2[C@H](CO)O1)NCc1ccccn1` is “inactive”; for `CCOC(=O)[C@H](Cc1c[nH]c2ccccc12)NC(=O)CN=[N+]=[N-]` it is “inactive”; for `[O-][n+]1onc2c1CCc1c-2nn(-c2ccccc2Cl)[n+]1[O-]` it is “inactive”.
The entry for `CO[C@H]1CN(C)C(=O)c2cc(NC(C)=O)ccc2OC[C@@H](C)N(C(=O)CC2CC2)C[C@H]1C` is “inactive”; for `O=P(c1ccccc1)(c1ccccc1)c1cc(S(=O)(=O)O)ccc1O` it is “inactive”.
For `C/C(CC(=O)N1CCCC1)=N\NC(=O)c1cc2ccccc2cc1O`, the result was inactive.
The entry for `CNS(=O)(=O)c1cccc(C(=O)OCC(=O)N2c3ccccc3NC(=O)C2(C)C)c1` is “inactive”.
The entry for `Cc1ccc(S(=O)c2ccc([N+](=O)[O-])c3nonc23)cc1` (centres undefined) is “inactive”.
The entry for `CC(CNc1ccccc1O)C(=O)O` (centres undefined) is “inactive”.
For the compound `O=C(O)Cc1ccc(-n2cccc2)cc1`, the outcome was inactive.
In the case of `Nc1cc(S(=O)(=O)O)cc([N+](=O)[O-])c1O`, the compound was called inactive.
In the case of `O=C(Nc1ccc(S(=O)(=O)Nc2cnc3ccccc3n2)cc1)c1ccc(Cl)c([N+](=O)[O-])c1`, the compound was classed as inactive.
For `Cc1oc2c(cc(NS(=O)(=O)c3ccc(C(C)C)cc3)c3ccccc32)c1C(=O)O`, the result was inactive.
As for `Nc1ccc(Nc2ccccc2)c(S(=O)(=O)O)c1`, the call was inactive.
For the compound `O=[N+]([O-])c1c(Nc2ccccn2)cc(Cl)c2nonc12`, the result was inactive.
The result for `Cn1cnnc1SCC(=O)Nc1ncc([N+](=O)[O-])s1` reads “inactive”; that for `Cc1[nH]nc(S(=O)CC(=O)O)c1[N+](=O)[O-]` (centres undefined), “inactive”; that for `COc1ccc([N+](=O)[O-])cc1NC(=O)CCS(=O)(=O)c1ccc(Br)cc1`, “inactive”.
The result for `O=c1c(CO)cc(CO)cc(CO)c1O` reads “inactive”; that for `O=C(O)/C(=C\c1ccc(Cl)c([N+](=O)[O-])c1)c1ccc(S(=O)(=O)N2CCCC2)s1`, “inactive”.
`CCCSC1=N/C(=C\c2ccc([N+](=O)[O-])o2)C(=O)S1`: the call was inactive.
In the case of `Oc1cc2c(cc1O)[C@H]1c3ccc(O)c(O)c3OC[C@@]1(O)C2`, the outcome was inactive.
The entry for `Cc1cc(C=O)c(C)n1-c1cc(C(=O)O)cc(C(=O)O)c1` is “inactive”; for `Cc1cc(C=O)c(C)n1-c1ccc(Cl)c(C(=O)O)c1` it is “inactive”; for `COc1cc(NCCCCC(C)N)c2nccc(C)c2c1` (centres undefined) it is “inactive”.
The result for `COc1ccc(C(=O)OCC(=O)Nc2ncc([N+](=O)[O-])s2)cc1OC` reads “inactive”.
The entry for `CCCCNC(=O)c1nc(C2CCNCC2)oc1-c1cccc(C(F)(F)F)c1` is “inactive”; for `O=C(O)CC(CCc1ccccc1)OC1OC(CO)C(O)C(O)C1O` (centres undefined) it is “inactive”.
